Experimental data published in PubChem BioAssay AID1159580 (chemical genetic matrix, 2015).
In all, about 5,500 compounds went through this assay and about 2,000 (36%) were called active. Inconclusive results (about 18%) are left out. No stated cut-off is given here; in the data, active means normalized growth mostly below about 0.91 (no sharp cut-off); inconclusive means no clear call, values can overlap the other calls; inactive means mostly above about 0.92. The list shows a part of the results.

Test: chemical genetic growth profiling, strain panel (AID 1159580);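 further: tested at 20 µM; growth read once vehicle control cultures reached saturation at 30 °C; 1 = growth at the plate median or of vehicle wells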
Details: S. cerevisiae deletion strains, growth OD

Measured: normalized growth

CS/C(N)=N\N=C/c1c(F)cccc1Cl
inactive: locus YAL013W, strain DEP1, stronger effect = lower value 0.998 | locus YBR229C, strain ROT2, stronger effect = lower value 0.992 | locus YCL061C, strain MRC1, stronger effect = lower value 0.996 | locus YDL101C, strain DUN1, stronger effect = lower value 1 | locus YDR150W, strain NUM1, stronger effect = lower value 0.995 | locus YEL061C, strain CIN8, stronger effect = lower value 1 | locus YGR078C, strain PAC10, stronger effect = lower value 1.01 | locus YHR030C, strain SLT2, stronger effect = lower value 0.988 | locus YHR087W, strain rtc3, stronger effect = lower value 0.979 | locus YJL187C, strain SWE1, stronger effect = lower value 0.986 | locus YJR043C, strain POL32, stronger effect = lower value 0.992 | locus YJR075W, strain HOC1, stronger effect = lower value 0.991 | locus YLR039C, strain RIC1, stronger effect = lower value 1.1 | locus YLR058C, strain SHM2 (second series), stronger effect = lower value 0.998 | locus YLR085C, strain ARP6, stronger effect = lower value 1.08 | locus YLR262C, strain YPT6, stronger effect = lower value 1.03 | locus YML094W, strain GIM5, stronger effect = lower value 0.993 | locus YMR219W, strain ESC1, stronger effect = lower value 0.995 | locus YMR263W, strain SAP30, stronger effect = lower value 1.02 | locus YNL153C, strain GIM3, stronger effect = lower value 0.998 | locus YNL298W, strain CLA4 (second series), stronger effect = lower value 1.05 | locus YNL322C, strain KRE1, stronger effect = lower value 1 | locus YNR030W, strain Alg12, stronger effect = lower value 1.05 | locus YPL055C, strain LGE1, stronger effect = lower value 1 | locus YPL241C, strain CIN2, stronger effect = lower value 0.988 | locus YPR135W, strain CTF4, stronger effect = lower value 1.03
